Laboratory results: PubChem BioAssay (NCI)
Compounds without any hit were thinned out: in the full panel of roughly 79,000, 15% have a hit. A number with no mark means an inactive call. Calls of active or inactive are those of the source. Rule as the data show it: active = growth inhibition above about 70%; inactive = the rest.

What was measured:
[1] = NCI Yeast Anticancer Drug Screen. Data for the rad50 strain (AID 155);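 also: 0% = growth of vehicle-only cultures of the same strain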; details: S. cerevisiae rad50 strain growth inhibition, stronger effect = higher value
Outline: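 Relative growth inhibition (compound vs vehicle) was measured in yeast with a defined repair-gene alteration.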

[2] = NCI Yeast Anticancer Drug Screen. Data for the mec2-1 strain (AID 157); details: S. cerevisiae mec2-1 strain, stronger effect = higher value
Outline: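 Test agents were screened against the mec2-1 yeast strain, with defined DNA repair or cell cycle alteration. Growth was scored as inhibition against vehicle-only controls.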

[3] = NCI Yeast Anticancer Drug Screen. Data for the sgs1 mgt1 strain (AID 161);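 also: 0% = growth of cultures given vehicle only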; details: S. cerevisiae sgs1 mgt1 strain, stronger effect = higher value
Outline: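 Read-out: growth inhibition vs vehicle controls. Cells: mutant yeast strain deficient in DNA damage repair.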

[4] = NCI Yeast Anticancer Drug Screen. Data for the cln2 rad14 strain (AID 165);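 also: 0% = growth equal to vehicle treated cultures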; details: S. cerevisiae cln2 rad14 strain, stronger effect = higher value
Outline: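 Growth of compound-exposed yeast (cln2 rad14 genotype) measured and expressed as inhibition relative to vehicle.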

[5] = NCI Yeast Anticancer Drug Screen. Data for the bub3 strain (AID 167); details: S. cerevisiae bub3 mutant strain, stronger effect = higher value
Outline: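 Screening used yeast with an engineered genetic alteration affecting cell cycle control. Compound-exposed cultures were compared with vehicle cultures, and reduced growth was taken as inhibition.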

[6] = NCI Yeast Anticancer Drug Screen. Data for the mlh1 rad18 strain (AID 175); details: S. cerevisiae mlh1 rad18 strain growth inhibition, stronger effect = higher value
Outline: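 In this whole-cell yeast screen, a strain with altered DNA damage repair is challenged with compound, and its growth is measured against matched vehicle-treated controls.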

[7] = at 5.0 µM (retest, dose inferred, filed as 0.5)
[8] = at 50.0 µM (retest, dose inferred, filed as 5.0)

| Structure (SMILES) | growth inhibition [1, 7] | growth inhibition [1, 8] | growth inhibition ([1]; at 50.0 µM) | growth inhibition [2, 7] | growth inhibition [2, 8] | growth inhibition ([2]; at 50.0 µM) | growth inhibition [3, 7] | growth inhibition [3, 8] | growth inhibition ([3]; at 50.0 µM) | growth inhibition [4, 7] | growth inhibition [4, 8] | growth inhibition ([4]; at 50.0 µM) | growth inhibition [5, 7] | growth inhibition [5, 8] | growth inhibition ([5]; at 50.0 µM) | growth inhibition [6, 7] | growth inhibition [6, 8] | growth inhibition ([6]; at 50.0 µM) |
| --- | --- | --- | --- | --- | --- | --- | --- | --- | --- | --- | --- | --- | --- | --- | --- | --- | --- | --- |
| CC12C=CC(=O)C=C1CCC1C3CCC(O)(C(=O)CO)C3(C)CC(O)C12F (centres undefined) | 2% | 63% | 11.4% | 4% | 65% | 25.6% | 3% | 54% | 7.65% | 6% | 35% | 72.8% (active) | 6% | 82% (active) | 0.6% | 4% | 79% (active) | 2.15% |
| CCCN(CCC)C(=O)C(C)C | 1% | -1% | 9.95% | 2% | -4% | -5.6% | -1% | -7% | -5.3% | 0% | -4% | 32.5% | -2% | -2% | -13.1% | 3% | -3% | 16.1% |
| C=C(C)/C([O-])=N/[N+](C)(C)CC(O)CCCCCCCCCCCC (centres undefined) | 34% | 98% (active) | 91.7% (active) | 32% | 99% (active) | 91.5% (active) | 60% | 99% (active) | 92.2% (active) | 57% | 99% (active) | 90.3% (active) | 67% | 99% (active) | 91.5% (active) | 31% | 98% (active) | 90.2% (active) |
| O=C(Oc1c(Cl)cc(Cl)c(Cl)c1Cl)Oc1c(Cl)cc(Cl)c(Cl)c1Cl | 4% | 1% | -1.15% | 5% | 4% | 15.2% | 6% | -11% | 0.3% | 6% | -11% | 6.85% | 4% | 0% | 70% (active) | 1% | -1% | 0.15% |
| CCCCCCCCC(=O)Cl | 11% | 82% (active) | 74.4% (active) | 9% | 61% | 47.9% | 10% | 64% | 77.5% (active) | 6% | 38% | 27.1% | 0% | 77% (active) | 69.3% | 6% | 69% | 88.3% (active) |
| CCOC(=O)CN1C(=O)S/C(=C/c2ccc([N+](=O)[O-])o2)C1=O | 9% | 93% (active) | 77.2% (active) | 3% | 94% (active) | 76% (active) | 12% | 98% (active) | 91.3% (active) | -3% | 89% (active) | 56.3% | 3% | 96% (active) | 86% (active) | 21% | 96% (active) | 87.1% (active) |
| COc1ccc(C(=O)C2=C(C)Nc3ccc(Br)cc3S2)cc1 | -2% | 27% | 4.55% | -2% | 20% | 14.1% | -12% | 44% | -4.7% | -8% | 16% | -3.4% | -9% | 38% | -0.3% | -7% | 23% | 12.4% |
| OCc1c2c(cc3c1CC1(C3)Cc3cc4c(c(CO)c3C1)CCC4)CCC2 | 30% | 94% (active) | 8.5% | 19% | 97% (active) | 24.3% | 22% | 98% (active) | 27.1% | 10% | 97% (active) | 46.4% | 18% | 97% (active) | 52.8% | 27% | 94% (active) | 27.4% |
| Cc1cc(=O)[nH]c(NN2C(Cl)C(=O)C2c2ccc(O)cc2)n1 (centres undefined) | -14% | 81% (active) | 82.2% (active) | -9% | 82% (active) | 67.2% | -5% | 68% | 79.5% (active) | 14% | 63% | 53.6% | 7% | 94% (active) | 78.3% (active) | 7% | 92% (active) | 71.3% (active) |
| COc1ccc2ccccc2c1/C=C/C(=O)c1ccccc1 | -3% | 34% | 54.6% | 7% | 43% | 19.4% | 11% | 47% | 42.4% | -19% | 40% | 56.2% | -8% | 58% | 46% | 1% | 72% (active) | 46.4% |
| FC(F)(F)c1ccccc1NC(=S)SCc1ccc(Cl)cc1 | 3% | 53% | 97% (active) | -2% | 95% (active) | 97.2% (active) | 1% | 94% (active) | 99.2% (active) | -3% | 69% | 98.5% (active) | 14% | 90% (active) | 97.4% (active) | -3% | 83% (active) | 99.2% (active) |
| CSc1cc2c(cc1N)Cc1ccccc1-2 | 3% | 71% (active) | 85.4% (active) | 8% | 88% (active) | 90.8% (active) | 3% | 30% | 97% (active) | 1% | 50% | 88.7% (active) | -1% | 91% (active) | 97.3% (active) | 6% | 89% (active) | 97.3% (active) |
| CC(C)c1ccc2c(c1)CCC1C(C)(CNC(=O)S)CCCC21C.[Zn+2] (centres undefined) | 9% | 13% | -8.15% | 8% | 30% | 46.8% | 5% | 40% | -10.6% | 10% | 4% | 38.5% | 6% | 35% | 2% | 5% | 29% | -10.6% |
| COc1ccc(SSc2ccc(OC)n[n+]2[O-])[n+]([O-])n1 | 98% (active) | 99% (active) | 99.3% (active) | 98% (active) | 100% (active) | 99.7% (active) | 93% (active) | 99% (active) | 98.8% (active) | 57% | 97% (active) | 98.3% (active) | 59% | 99% (active) | 99.5% (active) | 72% (active) | 99% (active) | 99.5% (active) |
| CC[N+]1(C)CC2CCC(CC2)C1 (centres undefined) | -2% | -5% | -1.6% | -3% | -3% | 35% | -4% | -2% | 7.2% | -4% | -6% | 72% (active) | -3% | 2% | -7.15% | -4% | -3% | 7.35% |
| COc1ccccc1NC(=O)C1=C(C)NC(C)=C(C(=O)Nc2ccccc2OC)C1c1ccc(OC)c(OC)c1 | 9% | 50% | 55.9% | -3% | 43% | 26.6% | 9% | 48% | 49.9% | -4% | 31% | -38.9% | -1% | 51% | -3.55% | 2% | 38% | 23.9% |
| c1cc(Nc2ccc(Nc3ccc(CN4CCCCC4)cc3)cc2)ccc1CN1CCCCC1 | 39% | 98% (active) | 81.8% (active) | 31% | 99% (active) | 89.8% (active) | 66% | 99% (active) | 90.9% (active) | 54% | 99% (active) | 83.2% (active) | 63% | 99% (active) | 89.2% (active) | 36% | 98% (active) | 87.5% (active) |
| CN(C)CCOC1(CC2CCCCC2)CCC(C(C)(C)C)CC1 (centres undefined) | -9% | 100% (active) | 99% (active) | -17% | 99% (active) | 99% (active) | -6% | 99% (active) | 99.4% (active) | 11% | 100% (active) | 99.5% (active) | -1% | 100% (active) | 98.9% (active) | 14% | 100% (active) | 99.3% (active) |
